Measurements as given in PubChem BioAssay AID686979 (National Center for Advancing Translational Sciences (NCATS), 2013).
Out of some 420,000 compounds screened, about 50,000 (12%) were called active. A call without a number means that no potency is given here. Inconclusive results (about 26%) are left out. Only a selection was taken, and actives are over-represented in it overall. Unmarked numbers belong to inactive results. Calls come from the whole dose curve; as a rule, active = well fitted inhibition curve with a large enough effect; inconclusive = small, poorly fitted or top-dose-only effect; inactive = flat fitted curve, though single readings scatter.

Assay: qHTS for Inhibitors of human tyrosyl-DNA phosphodiesterase 1 (TDP1): qHTS in cells in presence of CPT; note: nearly all actives have a fitted effect of over 55% in size
Conditions: chicken DT40 Tdp1-/-;hTDP1 cells + 20 nM CPT, ATP luminescence, 48 h; series mostly up to 46.2 µM
Procedure, shortened: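 Chicken DT40 Tdp1-/- cells complemented with human TDP1, 400 cells/well, exposed to compounds plus 20 nM camptothecin for at least 48 h at 37 C; viability read as ATP content by CellTiter-Glo luminescence.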
Potency is the fitted concentration of half-maximal effect.

| Structure (SMILES) | Potency | activity change, negative = growth inhibition |
| --- | --- | --- |
| Cc1ccc2nc(/C(C#N)=C/c3ccc(-c4ccc(C(=O)OC(C)C)cc4)o3)[nH]c2c1 | 7.31 µM (active) | – |
| CC(=O)NCCc1nc2cc(NC(=O)c3ccccc3)ccc2n1C | inactive | – |
| COc1ccc(Br)cc1/C=N/Nc1ccc(Cl)c(C(=O)O)c1 | inactive | – |
| c1ccc(-c2ccccc2OCCN2CCCCC2)cc1 | inactive | – |
| O=C(CCc1ccccc1)NNC(=O)COc1ccc(Cl)cc1 | inactive | – |
| O=C(/C=C/c1cccc([N+](=O)[O-])c1)NCCSCc1ccco1 | inactive | – |
| CCCCN(C(=O)C(CCSC)N1C(=O)c2ccccc2C1=O)c1c(N)n(CCC)c(=O)[nH]c1=O (configuration not stated) | inactive | – |
| COc1ccccc1C(c1nnnn1C(C)(C)C)N1CCN(Cc2ccccc2)CC1 (configuration not stated) | inactive | – |
| O=C(Nc1ccccc1)Oc1cccc2cccnc12 | 0.651 µM (active) | – |
| O=C(O)C1C2C=CC(O2)C1C(=O)Nc1ccccn1 (configuration not stated) | inactive | – |
| O=C(Nn1cnnc1)c1ccc([N+](=O)[O-])cc1 | inactive | – |
| Cc1ccc(S(=O)(=O)CCC(=O)OCC(=O)NCCc2ccc(S(N)(=O)=O)cc2)cc1 | inactive | – |
| COc1ccc(-n2c(=O)c3sc4ccccc4c3n(CC(=O)Nc3cccc(C)c3)c2=O)cc1 | inactive | – |
| CCc1nn(CC(=O)Nc2cccc(C)c2C)c(=O)c2cc3sccc3n12 | inactive | – |
| COc1ccc(S(=O)(=O)N2CCC(C(=O)NCCC(=O)NCCc3cccc(F)c3)CC2)cc1 | inactive | – |
| O=C(C1CC(=O)N(c2ccc(Br)cc2)C1)N1CCCC1 (configuration not stated) | inactive | – |
| Cc1csc(=Nc2ccccc2)n1CCO | inactive | – |
| CCN1CCN(C(=O)C2CCN(S(=O)(=O)c3cc(Cl)ccc3Cl)CC2)CC1 | inactive | – |
| COc1cccc(NC(=O)NCc2ccc(F)cc2)c1 | inactive | – |
| Cc1cccn2c(=O)c3cc(C#N)c(=NC(=O)c4cccnc4)n(CC4CCCO4)c3nc12 (configuration not stated) | inactive | – |
| Cc1ccc(N2CCN(C(=O)CCc3c(C)nc4c(c3C)c(=O)n(C)c(=O)n4C)CC2)c(C)c1 | inactive | – |

| Structure (SMILES) | Potency | activity change, negative = growth inhibition |
| --- | --- | --- |
| O=C(NC(=S)NC1CCSC1=O)c1ccccc1F (configuration not stated) | inactive | – |
| O=C(CSc1nnc(-c2cccs2)n1-c1ccccc1)NCc1ccco1 | inactive | – |
| COc1ccc(CNC(=O)c2ccc3c(c2)nc2n3CCOC2)c(OC)c1 | inactive | – |
| O=C(CN1CCCSc2ccccc21)N1CCN(S(=O)(=O)c2cccc(F)c2)CC1 | 16.4 µM (active) | – |
| S=C(NNC(=S)NC1CC2CCC1C2)NC1CC2C=CC1C2 (configuration not stated) | inactive | – |
| COc1ccc(OCCCn2c(C)nc3cc(C)c(C)cc32)cc1 | 11.6 µM (active) | – |
| C[C@H]1CN([C@@H](C)CO)C(=O)CCCn2cc(nn2)CO[C@@H]1CN(C)S(=O)(=O)c1ccc(-n2cccn2)cc1 | inactive | – |
| COCCn1c(SCC(=O)Nc2ccccc2F)nc2c(c1=O)SCC2 | inactive | – |
| COc1ccccc1C(=O)Nn1cnnc1 | inactive | – |
| O=C(NCc1nnc(SCC(=O)N2CCCc3ccccc32)o1)c1ccccc1F | inactive | – |
| COCCOC(=O)C1=C(C)NC(=O)NC1c1cc2c(cc1Br)OCO2 (configuration not stated) | inactive | – |
| O=S(=O)(NC1CC1)c1ccc(Cl)cc1 | inactive | – |
| CCOC1=C2[C@H]([C@H]3C(=O)N(c4ccccc4)C(=O)[C@H]3C1)[C@@H](c1ccccc1)N(S(=O)(=O)c1ccc(C)cc1)[C@H]2c1ccccc1 | inactive | – |
| Cc1cccc(NC(=O)CSc2ncc(-c3ccccc3)[nH]2)c1C | 25.9 µM (active) | – |
| COC(=O)c1ccc(CN2C(=O)C(Cc3ccccc3)ON=C2c2ncccc2C)o1 (configuration not stated) | inactive | – |
| O=c1oc(/C=C/c2ccccc2)nc2ccccc12 | inactive | – |
| COc1cc(CN2CCC(C(N)=O)CC2)ccc1OCc1ccccc1 | inactive | – |
| Cn1c(C(=O)N2CCC(C(=O)N3CCN(c4ccccc4)CC3)CC2)cc2sccc21 | 13 µM (active) | – |
| CC(C)c1cc(C(=O)N2CCOc3ccc(CN4CCC(Oc5cccnc5)CC4)cc3C2)n[nH]1 | – | -19.6% [at 9.04 µM] |
| CC(=O)Nc1ccc(NC(=O)CN2C(=O)COc3ccc(S(=O)(=O)N4CCCCC4)cc32)cc1 | inactive | – |
| Cc1cc2nc(-c3ccco3)c(Cc3cccc(F)c3)n2c(C)c1Br | 16.4 µM (active) | – |

| Structure (SMILES) | Potency | activity change, negative = growth inhibition |
| --- | --- | --- |
| Cc1cc(OCCCC(=O)NCCN2C(=O)S/C(=C\c3cccnc3)C2=O)ccc1Cl | 8.2 µM (active) | – |
| O=C(CSc1ncnc2scc(-c3ccccc3)c12)NCc1ccc2c(c1)OCO2 | inactive | – |
| CCC(C)C(CO)NC(=O)/C=C/[C@H]1O[C@@H](n2cnc3c(NC(=O)c4ccccc4)ncnc32)[C@H](O)[C@@H]1O (some centres not stated) | inactive | – |
| COc1ccc(N(C)S(=O)(=O)c2cccc3nsnc23)cc1 | inactive | – |
| CCS(=O)(=O)c1ccc2c(c1)N(S(=O)(=O)c1ccccc1)CC(C(=O)O)O2 (configuration not stated) | inactive | – |
| O=C1c2ccccc2NC(c2ccccc2O)N1NS(=O)(=O)c1ccccc1 (configuration not stated) | inactive | – |
| Cc1cccc(OCCC(=O)OCc2csc(CC(=O)Nc3ccccc3C)n2)c1 | inactive | – |
| COC(=O)CN1C(C)=Nc2ccc(Br)cc2C1c1ccccc1 (configuration not stated) | inactive | – |
| O=C(/C=C/c1ccc([N+](=O)[O-])o1)NNC(=O)c1ccc(F)cc1 | 3.26 µM (active) | – |
| Cc1nc2ccccn2c(=O)c1NC(=O)c1cccs1 | inactive | – |
| Cc1ccc(C(=O)N/C(=C\c2cn(C)c3ccccc23)C(=O)N2CCN(C)CC2)cc1 | inactive | – |
| COc1cccc(COC(=O)C2CCN(S(=O)(=O)c3ccc(Cl)cc3)CC2)c1OC | inactive | – |
| CCCCOc1ccc(CON(C(C)=O)C(C)=O)cc1Cl | inactive | – |
| CCCc1c(C(=O)N/N=C(\C)CCc2ccc(OC)cc2)nnn1-c1nonc1N | inactive | – |
| CCc1ccc2c(c1)NC(=O)C2(C)Cc1ccc(OC(F)(F)F)cc1 (configuration not stated) | 20.6 µM (active) | – |
| Cc1ccc2[nH]c(=O)c(CC(=O)O)c(-c3ccccc3)c2c1 | inactive | – |
| CC(=O)Nn1cc2c(=O)n(C)c(=O)n(C)c2c1 | inactive | – |
| N=c1c2c(-c3ccccc3)c(-c3ccccc3)n(Cc3ccccc3)c2ncn1CCCO | 10.3 µM (active) | – |
| COc1ccc(C(=O)CN2C(=O)NC(C)(c3ccc(C)cc3)C2=O)cc1OC (configuration not stated) | inactive | – |
| O=c1ccn([C@@H]2O[C@H](COP(=O)(O)OP(=O)(O)OP(=O)(O)O)[C@@H](O)[C@H]2O)c(=O)[nH]1 | inactive | – |
